“And” between values parts separate entries of the source, which are not always exact repeats. Identical values can stand only once. Values without a mark were called inactive. Records with an inconclusive call do not appear. Entries that show only a call come without a potency. The source made the active and inactive calls. Unless noted, calls follow the shape of the dose curve; as a rule, active = well fitted curve in the direction sought with a large enough effect in the repeat runs; inconclusive = weak or mixed curves; inactive = no such curve, though single readings can be large; an effect the other way counts as inactive or inconclusive.
Columns and labels:
[1] = qHTS assay to identify small molecule antagonists of the estrogen related receptor (ERR) signaling pathway from Tox21 library - cell viability counter screen (AID 1224834); also: nearly all actives have a fitted effect of over 30% in size
Outline: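 ERR reporter cells were plated 6 h before compound addition, then exposed to test compounds in DMSO for 17.5 h at 37 C. Viability was read as CellTiter-Fluor fluorescence after a 30-minute incubation at 37 C.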

[2] = biological target: Luciferin 4-monooxygenase (Photinus pyralis) (UniProt P08659); assay: qHTS assay to identify small molecule inhibitors of firefly luciferase (AID 1224835); also: nearly all actives have a fitted effect of over 25% in size; also: potency is read from the fitted curve at half-maximal effect
Outline: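 Biochemical qHTS: compounds run as interplate titrations against purified firefly enzyme, with D-luciferin and ATP each at its KM concentration. Light output recorded by CCD imaging.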

[3] = qHTS assay to identify small molecule agonists of the constitutive androstane receptor (CAR) signaling pathway - cell viability counter screen (AID 1224836); also: nearly all actives have a fitted effect of over 45% in size; also: potency is read from the fitted curve at half-maximal effect
Outline: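 23 h treatment, 37 C, 5% CO2. Cell line: HepG2 stably expressing hCAR with a CYP2B6-2.2kb construct. Co-treatment: PK11195, 0.75 uM final. Read-out: CellTiter-Fluor fluorescence intensity.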

[4] = qHTS assay to identify small molecule antagonists of the constitutive androstane receptor (CAR) signaling pathway - cell viability counter screen (AID 1224837); also: nearly all actives have a fitted effect of over 45% in size; also: potency is read from the fitted curve at half-maximal effect
Outline: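 HepG2 cells stably expressing hCAR and a CYP2B6-2.2kb reporter were plated and pre-incubated 4 hr at 37 C/5% CO2, then given compounds at 15 concentrations plus 50 nM CITCO (final). After 23 hr, viability was read by CellTiter-Fluor fluorescence.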

[5] = biological target: Nuclear receptor subfamily 1 group I member 3 (Homo sapiens) (UniProt Q14994); assay: qHTS assay to identify small molecule antagonists of the constitutive androstane receptor (CAR) signaling pathway (AID 1224838); also: nearly all actives have a fitted effect of over 40% in size; also: potency is read from the fitted curve at half-maximal effect
Outline: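 HepG2 cells stably co-transfected with hCAR and a CYP2B6-2.2kb luciferase reporter were seeded 4 h before compound addition at 15 concentrations. Cells were stimulated with 50 nM CITCO (final) for 24 h at 37 C; luciferase luminescence was then read.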

[6] = biological target: Nuclear receptor subfamily 1 group I member 3 (Homo sapiens) (UniProt Q14994); assay: qHTS assay to identify small molecule agonists of the constitutive androstane receptor (CAR) signaling pathway (AID 1224839); also: nearly all actives have a fitted effect of over 15% in size; also: potency is read from the fitted curve at half-maximal effect;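 as to activation: HepG2 cells stably carrying human CAR and a CYP2B6 luciferase reporter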
Outline: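 Compounds tested at 15 concentrations on HepG2 cells stably harbouring hCAR and CYP2B6-2.2kb reporter constructs, co-treated with PK11195 (0.75 uM final), 24 h at 37 C; luminescent reporter signal quantified.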

[7] = qHTS assay to identify small molecule antagonists of the estrogen related receptor signaling pathway with the pleiotropic PPARgamma coactivator (PGC) from Tox21 10K library - cell viability counter screen (AID 1224840; active = well fitted cell-killing curve with a large enough effect in the repeat runs, not every such curve was filed as active; also: nearly all actives have a fitted effect of over 40% in size; also: potency is read from the fitted curve at half-maximal effect)
Outline: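 PGC/ERR cells were seeded at 2,000 cells/well and left 6 hours at 37 C/5% CO2 before pin-tool addition of compounds in DMSO. After 17.5 hours at 37 C, CellTiter-Fluor was added and fluorescence read 30 minutes later.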

[8] = qHTS assay to identify small molecule agonists of H2AX (AID 1224845; active = well fitted activation curve with a large enough effect in the signal ratio in the repeat runs, not every such curve was filed as active; the % refers to the signal ratio)
Outline: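 Wild-type CHO-K1 cells, plated overnight, exposed 3hr at 37C to 15 concentrations (0.76% DMSO final). Lysed, then HTRF anti-pH2AX (S139) cryptate and anti-H2AX-d2 antibodies, 24 hr room temperature; 665/620 nm emission read.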

[9] = qHTS assay to identify small molecule agonists of the hypoxia (HIF-1) signaling pathway (AID 1224846; active = well fitted activation curve with a large enough effect in the signal ratio in the repeat runs, not every such curve was filed as active; the % refers to the signal ratio)
Outline: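 HRE-bla ME-180 cells (beta-lactamase reporter under hypoxia response element) were plated at 2,000 cells/well in medium with 0.5% dialyzed FBS, rested 5 hrs, then given compounds in DMSO for 17 hrs at 37C, 5% CO2. Reporter induction was read with CCF4-AM FRET substrate.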

[10] = qHTS assay to identify small molecule agonists of the estrogen related receptor (ERR) signaling pathway from Tox21 library (AID 1224849; calls by dose curve; also: nearly all actives have a fitted effect of over 15% in size); settings: ERR reporter cell line, ONE-Glo luciferase, 18 h; at 92.4 µM (top of the series) unless noted
Outline: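 ERR reporter cell line (NTP) seeded, rested 6 h at 37 C/5% CO2, then pinned with Tox21 compounds in DMSO. After 18 h at 37 C, ONE-Glo luciferase luminescence was read following 30 min at room temperature.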

[11] = qHTS RealTime-Glo MT Cell Viability Assay in HepG2 cells - 24 hour (AID 1224867); also: nearly all actives have a fitted effect of over 50% in size
Outline: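 Compound treatment began 5 h after plating HepG2 cells (600/well) with NanoLuc luciferase and prosubstrate. Plates stayed at 37 C for 40 h; luminescence was captured at six time points, 0 h through 40 h.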

[12] = qHTS RealTime-Glo MT Cell Viability Assay in HEK293 cells - 32 hour (AID 1224868); also: nearly all actives have a fitted effect of over 50% in size; also: potency is read from the fitted curve at half-maximal effect
Outline: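 Quantitative high-throughput screen of the Tox21 10K library in HEK293: cells and RealTime-Glo reagents plated together, compound added at 5 h, luminescence monitored through 40 h at 37 C.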

[13] = A CellTox Green Cytotoxicity Assay to monitor cytotoxicity in HEK293 cells - 0 hour (AID 1224869); also: nearly all actives have a fitted effect of over 50% in size
Outline: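 HEK293 cells premixed with CellTox Green dye were seeded at 600 cells/well and left 5 h at 37 C/5% CO2 before pin transfer of 23 nL compound in DMSO. Fluorescence from dye bound to dead-cell DNA was read during 40 h treatment.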

[14] = qHTS RealTime-Glo MT Cell Viability Assay in HepG2 cells - 40 hour (AID 1224870); also: nearly all actives have a fitted effect of over 50% in size
Outline: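 HepG2 cells (600/well) mixed with RealTime-Glo MT reagent, settled 5 h at 37 C/5% CO2 before compound addition. Nonlytic NanoLuc luminescence from viable-cell prosubstrate reduction read repeatedly during 40 h treatment at 37 C.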

[15] = qHTS assay to identify small molecule antagonists of the estrogen related receptor signaling pathway with the pleiotropic PPARgamma coactivator (PGC) from Tox21 10K library (AID 1224841; call rule not given here; also: potency is read from the fitted curve at half-maximal effect)
Outline: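 PGC/ERR reporter cells were seeded at 2,000 cells/well and held 6 hours at 37 C/5% CO2 before pin-tool addition of compounds in DMSO. After 18 hours at 37 C, One-Glo was added and luminescence read after 30 minutes at room temperature.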

[16] = qHTS assay to identify small molecule agonists of the estrogen related receptor signaling pathway with the pleiotropic PPARgamma coactivator (PGC) from Tox21 10K library (AID 1224842); also: nearly all actives have a fitted effect of over 15% in size
Outline: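 PGC/ERR reporter cell line, 2,000 cells per well, incubated 6 h at 37 C before 23 nL compound in DMSO was added. After 18 h at 37 C, One-Glo luminescence read following 30 min at room temperature.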

[17] = biological target: Thyrotropin receptor (Homo sapiens) (UniProt P16473); assay: qHTS assay to identify small molecule agonists of the thyroid stimulating hormone receptor (TSHR) signaling pathway (AID 1224843; calls by dose curve; also: nearly all actives have a fitted effect of over 45% in size)
Outline: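 Steps: seed 800 TSHR-HEK293 cells per well; add test compound and hold 30 min at ambient temperature; dispense cAMP-d2 then anti-cAMP cryptate; incubate 1 h at ambient; measure fluorescence intensity.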

[18] = qHTS assay to identify small molecule agonists of the hypoxia (HIF-1) signaling pathway - cell viability counter screen (AID 1224844; calls by dose curve; also: nearly all actives have a fitted effect of over 50% in size)
Outline: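 HRE-bla ME-180 cells in medium with 0.5% dialyzed FBS were preincubated 5 hrs at 37C, exposed to compounds for 17 hrs, then viability was read as CellTiter-Glo luminescence after 30 min at room temperature, in the reporter wells.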

[19] = qHTS assay to identify small molecule agonists of H2AX - cell viability counter screen (AID 1224847; calls by dose curve; also: nearly all actives have a fitted effect of over 30% in size; also: potency is read from the fitted curve at half-maximal effect)
Outline: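 Compounds tested at 15 concentrations were incubated 3 hr at 37C with wild-type CHO-K1 cells; cellular ATP-based luminescence (CellTiter-Glo) indicated viability.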

[20] = qHTS assay to identify small molecule antagonists of the estrogen related receptor (ERR) signaling pathway from Tox21 library (AID 1224848); also: nearly all actives have a fitted effect of over 50% in size; also: potency is read from the fitted curve at half-maximal effect
Outline: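 Luminescent reporter read-out (ONE-Glo) from NTP's ERR cell line after 18 h treatment at 37 C with DMSO-dissolved Tox21 compounds; cells pre-plated 6 h beforehand at 2,000 per well.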

Sequence of Nuclear receptor subfamily 1 group I member 3 (Homo sapiens) (Q14994 whole entry, looked up): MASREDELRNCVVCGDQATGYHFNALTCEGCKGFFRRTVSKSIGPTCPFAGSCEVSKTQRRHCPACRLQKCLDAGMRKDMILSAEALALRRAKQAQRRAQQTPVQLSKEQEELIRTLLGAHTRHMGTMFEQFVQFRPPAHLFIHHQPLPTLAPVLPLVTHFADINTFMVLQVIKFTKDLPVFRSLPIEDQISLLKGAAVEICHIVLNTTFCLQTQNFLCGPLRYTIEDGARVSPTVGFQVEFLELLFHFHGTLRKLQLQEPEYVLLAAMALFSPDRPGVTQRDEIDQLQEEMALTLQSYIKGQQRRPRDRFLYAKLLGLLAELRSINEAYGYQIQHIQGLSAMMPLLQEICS
Sequence of Luciferin 4-monooxygenase (Photinus pyralis) (P08659 whole entry, looked up): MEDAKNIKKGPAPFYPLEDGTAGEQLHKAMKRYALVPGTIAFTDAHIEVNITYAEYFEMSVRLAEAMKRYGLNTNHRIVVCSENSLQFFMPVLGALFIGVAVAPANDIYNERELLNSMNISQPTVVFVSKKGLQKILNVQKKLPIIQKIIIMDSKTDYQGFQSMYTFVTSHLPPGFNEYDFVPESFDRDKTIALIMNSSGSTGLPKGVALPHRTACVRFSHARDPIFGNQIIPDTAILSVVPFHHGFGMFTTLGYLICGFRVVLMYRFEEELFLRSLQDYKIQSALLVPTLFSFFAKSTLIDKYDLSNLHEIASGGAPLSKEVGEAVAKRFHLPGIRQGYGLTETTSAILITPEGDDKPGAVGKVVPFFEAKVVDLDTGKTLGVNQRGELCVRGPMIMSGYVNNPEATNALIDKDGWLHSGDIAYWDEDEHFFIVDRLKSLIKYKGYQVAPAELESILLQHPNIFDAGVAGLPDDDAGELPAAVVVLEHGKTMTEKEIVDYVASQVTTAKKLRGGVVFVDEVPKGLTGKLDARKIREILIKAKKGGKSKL
Sequence of Thyrotropin receptor (Homo sapiens) (P16473 whole entry, looked up): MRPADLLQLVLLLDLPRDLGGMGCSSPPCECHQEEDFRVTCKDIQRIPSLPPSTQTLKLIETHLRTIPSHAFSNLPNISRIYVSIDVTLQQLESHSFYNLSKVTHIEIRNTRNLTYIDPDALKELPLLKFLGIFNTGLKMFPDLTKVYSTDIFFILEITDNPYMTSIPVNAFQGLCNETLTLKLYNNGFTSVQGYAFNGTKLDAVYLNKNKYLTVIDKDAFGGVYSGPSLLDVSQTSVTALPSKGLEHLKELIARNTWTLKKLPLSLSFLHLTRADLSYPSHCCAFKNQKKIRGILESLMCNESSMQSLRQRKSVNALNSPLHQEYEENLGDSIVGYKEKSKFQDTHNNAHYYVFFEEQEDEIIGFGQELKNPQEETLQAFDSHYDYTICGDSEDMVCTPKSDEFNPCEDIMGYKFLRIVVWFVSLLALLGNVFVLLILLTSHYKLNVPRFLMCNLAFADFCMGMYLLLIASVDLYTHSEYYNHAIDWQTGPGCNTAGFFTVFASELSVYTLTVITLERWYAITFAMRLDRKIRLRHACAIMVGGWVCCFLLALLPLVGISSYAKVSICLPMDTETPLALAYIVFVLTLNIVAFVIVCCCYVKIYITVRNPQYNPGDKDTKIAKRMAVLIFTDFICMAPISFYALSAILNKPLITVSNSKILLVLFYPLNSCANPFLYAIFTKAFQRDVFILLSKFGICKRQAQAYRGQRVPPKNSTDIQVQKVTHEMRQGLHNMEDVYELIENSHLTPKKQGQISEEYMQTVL

Row | SMILES | Potency [1] | Potency [2] | Potency [3] | Potency [4] | Potency [5] | Potency [6] | Potency [7] | Potency [8] | outcome [9] | activity change, positive = activation [10] | Potency [11] | Potency [12] | Potency [13] | Potency [14] | Potency [15] | Potency [16] | Potency [17] | Potency [18] | Potency [19] | Potency [20]
1 | O=C1C(Cl)C(CCl)CN1c1cccc(C(F)(F)F)c1 (stereo not given) | inactive | inactive | inactive | inactive | inactive | inactive | inactive | inactive | inactive | -29.4% | inactive | 24.5 µM (active) | inactive | inactive | – | – | – | – | – | –
2 | O=[Se]=O | inactive | inactive | 21.5 µM (active) | 21.5 µM (active) | 27.1 µM (active) | inactive | 17.1 µM (active) | inactive | inactive | -51.4% [at 42.5 µM] | inactive | 17.3 µM (active) | inactive | – | 13.6 µM (active) | inactive | inactive | inactive | inactive | 30.4 µM (active)
3 | C=CCC1([C@H](C)CCC)C(=O)NC(=O)NC1=O | inactive | inactive | inactive | inactive | inactive | inactive | inactive | inactive | inactive | – | – | inactive | inactive | inactive | – | – | inactive | inactive | inactive | –
4 | COc1cc(CC(C)N)cc2c1OCO2 (stereo not given) | inactive | inactive | inactive | inactive | inactive | inactive | – | inactive | inactive | -3.18% | inactive | inactive | inactive | inactive | inactive | inactive | inactive | inactive | inactive | –
5 | C=CC(=O)OCC(C)C | inactive | inactive | inactive | inactive | inactive | inactive | inactive | inactive | inactive | 5.29% | – | inactive | inactive | inactive | inactive | inactive | inactive | inactive | inactive | inactive
6 | N#C/C(N)=C(/N)C#N | inactive | inactive | inactive | inactive | inactive | inactive | – | – | inactive | 0.178% | – | inactive | inactive | inactive | inactive | inactive | inactive | inactive | inactive | inactive
7 | CCOP(=S)(OCC)Oc1nc(Cl)c(Cl)cc1Cl | inactive | inactive | inactive | inactive | inactive | 27.4 µM (active) and 30.6 µM (active) | inactive | – | inactive | – | inactive | – | inactive | inactive | – | – | – | inactive | 56.8 µM (active) | –
8 | COP(=S)(OC)Oc1cc(Cl)c(I)cc1Cl | inactive | 79.6 µM (active) | inactive | inactive | inactive | 54.5 µM (active) | inactive | inactive | inactive | – | inactive | inactive | inactive | inactive | – | – | inactive | inactive | – | –
